{"source": "PubChem BioAssay (Tox21)", "note": "Records with an inconclusive call do not appear. Where a call stands in place of a potency, no number is given. The source made the active and inactive calls. The call rests on the fitted dose curve; in most records, active means well fitted cell-killing curve with a large enough effect in the repeat runs; inconclusive means weak or mixed curves, or effect the other way; inactive means flat fitted curve, though single readings scatter. Potency means the concentration at half of the fitted maximal effect."}
{"test": "qHTS assay to identify small molecule antagonists of the androgen receptor (AR) signaling pathway using the MDA cell line in the presence of 0.5 nM R1881 - cell viability counter screen (AID 1259242); further: nearly all actives have a fitted effect of over 45% in size", "conditions": "MDA-kb2 viability, CellTiter-Fluor protease fluorescence, 16 h; series mostly up to 92.4 µM", "description": "U.S. Tox21 Program National Center for Advancing Translational Sciences [NCATS] NIH Chemical Genomics Center [NCGC] U.S. Environmental Protection Agency [EPA] National Institutes of Environmental Health Sciences [NIEHS] National Toxicology Program [NTP] U.S. Food and Drug Administration [FDA] Tox21 Assay Overview: Androgen receptor (AR) is an important member of the nuclear receptor family. Its signaling plays a critical role in AR-dependent prostate cancer and other androgen related diseases. Considerable attention has been given in the past decades to develop methods to study and screen for the environmental chemicals that have the potential to interfere with metabolic homeostasis, reproduction, developmental and behavioral functions. Therefore AR binding assay for screening androgen antagonists can be used to identify potential endocrine disruptors. MDA-kb2 cells (from ATCC, deposited by Wilson et al.) were used to screen for AR inhibitors against Tox21 compound libraries. These cells are human breast carcinoma cells that were stably transfected with a luciferase reporter gene under control of the MMTV promoter that contains response elements for both androgen receptor (AR) and glucocorticoid receptor (GR). The current screening for identification of AR inhibitors against Tox21 libraries used lower concentration of (0.5 nM) R1881 as a stimulator. The cytotoxicity of the Tox21 compound libraries against MDA-kb2 cell line was tested by measuring live-cell protease activity using CellTiter-Fluor assay in the same wells.\nTox21 Assay Protocol Summary: MDA-kb2 cells (cells cultured without CO2) were dispensed at 3,000 cells/well in 4 uL of culture medium into white wall/solid-bottom 1536-well plates (Corning Life Sciences, Corning, NY) using a Multidrop Combi (ThermoFisher Scientific, Waltham, MA) dispenser. After the assay plates were incubated at a 37C and 0% CO2 for 5 hr, 23 nL of compounds dissolved in DMSO, positive controls or DMSO only was transferred to the assay plate by a Pintool station (Kalypsys, San Diego, CA). The transfer of compounds was followed by the addition of 1 uL of 0.5 nM (final concentration) agonist (R1881)/culture medium using a Flying Reagent Dispenser (FRD, Aurora Discovery, San Diego, CA). The plates were incubated at 37C and 0% CO2 for 16 hr. For cytotoxicity assay, 1 uL of CellTiter-Fluor reagent (Promega Corporation, Madison, WI) was added to each well using the FRD and after 30 min incubation at 37C and 0% CO2, The fluorescence intensity was measured using ViewLux plate reader (PerkinElmer, Shelton, CT)."}
{"smiles": "O=C(CS)Nc1ccccc1", "Potency": "inactive"}
{"smiles": "CCc1cc(C2=C(C(=O)O)N(c3ccccc3C(F)(F)F)S(=O)(=O)c3ccccc32)cc2c1OCO2", "Potency": "inactive"}
{"smiles": "C=C1[C@H]2CC[C@@H]3[C@H]2C(C)(C)CCC[C@]13C", "Potency": "inactive"}
{"smiles": "CN1CCN(C(c2ccccc2)c2ccccc2)CC1", "Potency": "inactive"}
{"smiles": "CCC(Cl)CCC(Cl)C(Cl)CC(Cl)C(Cl)C(Cl)CCl", "note": "(stereo not given)", "Potency": "inactive"}
{"smiles": "CCCCC(CC)CN1C(=O)C2C3C=CC(C3)C2C1=O", "note": "(stereo not given)", "Potency": "inactive"}
{"smiles": "NCC(=O)CCC(=O)O", "Potency": "inactive"}
{"smiles": "C1CCCNCCC1", "Potency": "inactive"}
{"smiles": "C[C@@H](c1ncncc1F)C(O)(Cn1cncn1)c1ccc(F)cc1F", "note": "(stereo not given in full)", "Potency": "inactive"}
{"smiles": "CCCCCCOC(=O)NC(=N)c1ccc(NCc2nc3cc(C(=O)N(CCC(=O)OCC)c4ccccn4)ccc3n2C)cc1", "Potency": "26.6 µM (active)"}
{"smiles": "COC(=O)C1=C(C)NC(COC(N)=O)=C(C(=O)OC(C)C)C1c1cccc(Cl)c1Cl", "note": "(stereo not given)", "Potency": "inactive"}
{"smiles": "CC(C)(C)Cl", "Potency": "inactive"}
{"smiles": "COc1ccc(C(=O)N2CCN(CC(=O)N3CCOCC3)CC2)cc1", "Potency": "inactive"}
{"smiles": "CCCCCC[C@@H](O)C/C=C\\CCCCCCCC(=O)OC", "Potency": "inactive"}
{"smiles": "CCc1c(C(=O)NN2CCCCC2)nn(-c2ccc(Cl)cc2Cl)c1-c1ccc(Br)cc1", "Potency": "inactive"}
{"smiles": "COCCCN1CCC(NC(=O)c2cc(Cl)c(N)c3c2OCC3)CC1", "Potency": "inactive"}
{"smiles": "CN1Cc2cc(C(=O)N3CCC(C4CCNCC4)CC3)ccc2NC(CC(=O)O)C1=O", "note": "(stereo not given)", "Potency": "inactive"}
{"smiles": "NC(N)=NCCC[C@H](N)C(=O)O", "viability change, negative = cytotoxic": "3.68% [at 8.39 µM] (inactive)"}
{"smiles": "CC1=CCCC(C)(C)C12CCC(C)O2", "note": "(stereo not given)", "Potency": "inactive"}
{"smiles": "O=C(O)C1(C(=O)Nc2ccc(Cl)cc2Cl)CC1", "Potency": "inactive"}
{"smiles": "C[C@@H]1C[C@H]2[C@@H]3CCC4=CC(=O)C=C[C@]4(C)[C@@]3(F)[C@@H](O)C[C@]2(C)[C@@]1(O)C(=O)COC(=O)c1ccncc1", "Potency": "inactive"}
{"smiles": "COc1ccc(C(=O)c2ccc(OC)cc2O)c(O)c1", "Potency": "inactive"}
{"smiles": "CCOC(=O)C(F)(F)F", "Potency": "inactive"}
{"smiles": "CC(CSC(=O)c1ccccc1)C(=O)N1C[C@@H](Sc2ccccc2)C[C@H]1C(=O)O", "note": "(stereo not given in full)", "viability change, negative = cytotoxic": "5.22% [at 19 µM] (inactive)"}
{"smiles": "Cc1ccc(C(=O)Oc2ccc(C(O)CNC(C)(C)C)cc2OC(=O)c2ccc(C)cc2)cc1", "note": "(stereo not given)", "Potency": "inactive"}
{"smiles": "Nc1ccccc1S(=O)(=O)c1ccccc1", "Potency": "inactive"}
{"smiles": "O=C(O)CC(=O)C(=O)O", "Potency": "inactive"}
{"smiles": "COc1cccc(N(C)C(=S)Oc2ccc3c(c2)CCCC3)n1", "Potency": "inactive"}
{"smiles": "CCCCc1ncc(/C=C(\\Cc2cccs2)C(=O)O)n1Cc1ccc(C(=O)O)cc1", "Potency": "inactive"}
{"smiles": "O=C(Nc1ccc(S(=O)(=O)N2CCOCC2)cc1)c1cc(Cl)ccc1NS(=O)(=O)c1ccc(Cl)s1", "Potency": "inactive"}
{"smiles": "CCOC(=O)c1cccnc1", "Potency": "inactive"}
{"smiles": "O=C(c1ccc(F)cc1)C1CCN(CCn2c(=S)[nH]c3ccccc3c2=O)CC1", "Potency": "inactive"}
{"smiles": "CCOc1ccc(N)c([N+](=O)[O-])c1", "Potency": "inactive"}
{"smiles": "Brc1c2ccccc2cc2ccccc12", "Potency": "inactive"}
{"smiles": "C[Si](C)(CCCN)O[Si](C)(C)CCCN", "Potency": "inactive"}
{"smiles": "COS(=O)(=O)C(F)(F)F", "Potency": "inactive"}
{"smiles": "CCOC(=O)Cc1cccc2ccccc12", "Potency": "inactive"}
{"smiles": "CN(C)CCN(Cc1ccsc1)c1ccccn1", "Potency": "inactive"}
{"smiles": "c1ccc(C(O[C@H]2CCCN(CCc3ccc4c(c3)OCO4)C2)c2ccccc2)cc1", "Potency": "inactive"}
{"smiles": "OCCNCc1ccccc1", "Potency": "inactive"}
